Test results as given in PubChem BioAssay (NCATS).
Inconclusive results are not listed. Values without a mark were called inactive. Activity calls are given as the source filed them. The call rests on the fitted dose curve; in most records, active means well fitted inhibition curve with a large enough effect; inconclusive means small, poorly fitted or top-dose-only effect; inactive means flat fitted curve, though single readings scatter.

Each compound was assayed on Zika virus NS2B-NS3 protease (assay: Primary screen GU AMC qHTS for Zika virus inhibitors (AID 1347154;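 further: 0% = no-inhibitor control and -100% = no-enzyme control; nearly all actives have a fitted effect of over 70% in size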)). Conditions: Zika NS2B-NS3 unlinked protease, AMC fluorogenic substrate; series mostly up to 54.1 µM; activity change, negative = inhibition: at the top concentration.
Method in brief: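 Unlinked Zika NS2B hydrophilic domain–NS3 protease complex at 25 nM in 10 mM Tris-HCl pH 8.0, 0.01% Tween 20, with an AMC peptide substrate. Fluorescence change (340/450 nm) over 15 min at room temperature, normalized to controls, fitted to 4-parameter Hill.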
`NC(N)=NS(=O)(=O)c1ccc(N)cc1` was tested, and the “activity change, negative = inhibition” value was -1.46%. For `OC[C@@H](O)[C@@H](O)[C@H](O)[C@H](O)CO`, the “activity change, negative = inhibition” value was -1.78%. With `C/C=C/C(=O)N(CC)c1ccccc1C` the “activity change, negative = inhibition” value was 1.69%. In the case of `COc1ccc2cc(CCC(C)=O)ccc2c1`, the “activity change, negative = inhibition” value is reported as -0.581%. With `COc1cc(C(=O)NCCCCCC(=O)O)cc(OC)c1OC` the “activity change, negative = inhibition” value was 1.29%. With `COc1ccc(-c2cc(=O)c3c(O)cc(O[C@@H]4O[C@H](CO[C@@H]5O[C@@H](C)[C@H](O)[C@@H](O)[C@H]5O)[C@@H](O)[C@H](O)[C@H]4O)cc3o2)cc1O` the “activity change, negative = inhibition” value was -8.67%. For `Cn1cc(C(=O)[C@@H]2CCc3nc[nH]c3C2)c2ccccc21`, the “activity change, negative = inhibition” value was 1.2%. With `O=C(Cn1ccnc1[N+](=O)[O-])NCc1ccccc1` the “activity change, negative = inhibition” value was -1.41%. `CCCOC(=O)c1ccc(N)cc1` was tested, and the “activity change, negative = inhibition” value was -0.834%. With `Nc1c2c(nc3c1CCC3)CCCC2` the “activity change, negative = inhibition” value was 0.687%. With `O=C(O)c1ccccc1C(=O)Nc1ccc(S(=O)(=O)Nc2nccs2)cc1` the “activity change, negative = inhibition” value was -2.27%. `NNC(=O)CP(=O)(c1ccccc1)c1ccccc1` was tested, and the “activity change, negative = inhibition” value was -8.46%. In the case of `CCCCCC(N)=O`, the “activity change, negative = inhibition” value is reported as -1.47%. For `NNc1nnc(NN)c2ccccc12`, the “activity change, negative = inhibition” value was -9.1%. `C[C@@H]1CCC[C@H](C)N1` was tested, and the “activity change, negative = inhibition” value was -0.379%. `Cc1cc(OI)c(C(C)C)cc1-c1cc(C(C)C)c(OI)cc1C` was tested, and the “activity change, negative = inhibition” value was -11.5%. `COc1ccc(NS(=O)(=O)c2ccc(N)cc2)nn1` was tested, and the “activity change, negative = inhibition” value was -2.86%. In the case of `C1CCN2C[C@@H]3C[C@@H](CN4CCCC[C@@H]34)[C@H]2C1`, the “activity change, negative = inhibition” value is reported as 4.22%. In the case of `Cc1c(NC(C)C)c(=O)n(-c2ccccc2)n1C`, the “activity change, negative = inhibition” value is reported as -5.25%. In the case of `CNc1c2c(nn1C)CCCC2`, the “activity change, negative = inhibition” value is reported as -7.23%. With `CC1CC(OC(=O)c2ccccc2O)CC(C)(C)C1` (configuration not stated) the “activity change, negative = inhibition” value was 0.356%. For `Cc1cc(C)c(NC(=O)CN(CC(=O)O)CC(=O)O)c(C)c1Br`, the “activity change, negative = inhibition” value was -1.94%. `CCN(CC)C(=O)c1cccc(C)c1` was tested, and the “activity change, negative = inhibition” value was -5.05%. `Cc1ncc(CO)c(CN)c1O` was tested, and the “activity change, negative = inhibition” value was -11.9%. For `C=CCSCC1Nc2cc(Cl)c(S(N)(=O)=O)cc2S(=O)(=O)N1` (configuration not stated), the “activity change, negative = inhibition” value was -4.18%. With `CC(C)CCOC(=O)c1ccc(N(C)C)cc1` the “activity change, negative = inhibition” value was -5.3%. In the case of `CCOC(N)=O`, the “activity change, negative = inhibition” value is reported as -4.18%. In the case of `Cc1ccc(C(C)C)c(O)c1`, the “activity change, negative = inhibition” value is reported as 0.0404%. In the case of `Cc1ccccc1N=Nc1ccc(N=Nc2c(O)ccc3ccccc23)c(C)c1`, the “activity change, negative = inhibition” value is reported as -4.01%. With `C[n+]1ccccc1/C=N/O` the “activity change, negative = inhibition” value was -0.102%. For `CC1(c2ccccc2)OC(C(=O)O)=CC1=O` (configuration not stated), the Potency was “inactive”. `C[N+]1(C)CCCC(OC(=O)C(O)(c2ccccc2)c2ccccc2)C1` (configuration not stated) was tested, and the “activity change, negative = inhibition” value was -2.33%. For `Cc1cccc(C)c1NC(=O)CC12CCCN1CCC2`, the “activity change, negative = inhibition” value was -3%. For `O=C(c1ccccc1)C(O)c1ccccc1` (configuration not stated), the “activity change, negative = inhibition” value was -3.72%. In the case of `Cc1ccc(S(=O)(=O)NC(=O)NC2CCCCC2)cc1`, the “activity change, negative = inhibition” value is reported as -1.6%. `CC(=O)OCC(=O)[C@@]1(O)CC[C@H]2[C@@H]3CCC4=CC(=O)C=C[C@]4(C)[C@@]3(F)[C@@H](O)C[C@@]21C` was tested, and the “activity change, negative = inhibition” value was 3.27%. `CN[C@@H]1[C@@H](O)[C@@H](O[C@@H]2[C@H](O)[C@H](O[C@H]3OC(CN)=CC[C@H]3N)[C@@H](N)C[C@H]2N)OCC1(C)O` (some centres not stated) was tested, and the “activity change, negative = inhibition” value was -0.839%.
